Screens from PubChem BioAssay.
Glyco luc inh: N-linked glycosylation inhibition; 360,000 compounds, 0.23% hits; reporter increase, % at 12.5 µM; D54 ERlucT glycosylation luciferase reporter, 24 h; percent of 100 nM tunicamycin response; AID 588692;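 active = mean luciferase reporter signal, scaled so untreated is 0 and the glycosylation-blocking control 100, at or above a set limit in every replicate; inconclusive = mean reaches the limit but not every replicate does; inactive = mean below the limit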;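 note: luciferase carries N-glycosylation sites so blocking glycosylation raises the light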
esBAF inh: SWI/SNF esBAF complex inhibition. reporter increase, % at 12.5 µM. 350,000 compounds, 2% hits. mouse ES cells, Bmi1-luciferase knock-in reporter, 24 h; 100% = twice the neutral-well signal; in the data active = activation above about 40%; inconclusive = no clear call, values can overlap the other calls;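 note: a rise in the Bmi1 reporter signal indicates esBAF inhibition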
Vif inh: blocks HIV Vif function | 340,000 compounds, 0.35% hits | inhibition, % at 7.49 µM | AID 602346 | HEK293T cells, Vif self-association by quenched fluorescence, imaging, 24 h; in the data active = inhibition above about 50%, passing the limit was not always enough; inconclusive = no clear call, values can overlap the other calls; inactive = below about 31%
Wnt bcat act: activates Wnt/beta-catenin signaling in a reporter cell assay. activator, plate reader. activation, % at 9.35 µM. 300,000 compounds, 1.2% hits; in the data active = activation above about 30%, passing the limit was not always enough; inconclusive = no clear call, values can overlap the other calls
MITF act: MITF TRPM1 promoter activation in melanoma cells; SK-MEL-5 TRPM1-promoter luciferase, 24 h; % of positive control, neutral wells = 0; activation, % at 12.5 µM; 300,000 compounds, 0.75% hits; AID 588334;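 active = mean activation of at least 80% with every replicate also reaching 80%; inconclusive = mean reaches 80% but some replicate falls short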
PvdQ acylase: P. aeruginosa PvdQ acylase inhibition | purified PvdQ acylase, fluorescence plate reader | inhibition, % at 10 µM | 340,000 compounds, 0.063% hits; in the data active = inhibition above about 30%, passing the limit was not always enough; inconclusive = no clear call, values can overlap the other calls
A number is an active result; - = inactive; ? = inconclusive; . = no result given. Most compounds without a hit are left out; they make up all but 2.9% or so of the library.

SMILES | Glyco luc inh | esBAF inh | Vif inh | Wnt bcat act | MITF act | PvdQ acylase
CCOC(=O)c1oc2cc(O)c(CC)cc2c(=O)c1-c1cscn1 | - | - | . | - | - | -
O=C(Nc1ccc2c(c1)Cc1ccccc1-2)c1ccccc1F | - | . | - | 49 | . | -
Cc1cccc(/C(N)=N/OC(=O)Cc2cccs2)c1 | - | 48 | - | . | 95 | -
O=C(CCC1CCCCC1=O)c1ccccc1 (stereo unspecified) | - | - | - | . | - | -
COc1ccc2cc3cc(C(=O)N4CCCC(C)C4)oc3nc2c1 (stereo unspecified) | - | - | - | 32 | - | -
COc1cc(C(=O)Nc2cccc(-c3nc4cc(C)ccc4o3)c2)cc(OC)c1OC | - | . | - | - | - | -
Cc1cccc(C)c1NC(=O)CN(C)C(=O)c1ccc(COc2ccccc2)cc1 | - | 43 | - | - | - | -
N#Cc1ccc(COc2cccc3cccnc23)cc1 | - | - | - | - | - | -
Cc1ccccc1C(=O)O/N=C(\N)c1ccc([N+](=O)[O-])cc1 | - | 57 | - | - | . | -
O=C(CSc1nc2c(c(C(F)(F)F)n1)CCc1ccccc1-2)NCc1ccco1 | - | - | - | . | - | -
N#C/C(=N\Nc1ccc(F)cc1)C(=N)N1CCCCC1 | - | - | - | . | 114 | -
O=C(Nc1ccc2c(c1)[C@@H]1C[C@@H](CC(=O)N3CCOCC3)O[C@H](CO)[C@@H]1O2)NC1CCCC1 | . | - | . | . | . | .
N/C(=N\OC(=O)c1ccccc1Br)c1cccc([N+](=O)[O-])c1 | - | - | - | 43 | - | -
Clc1cccc(-c2nc3ccc(Br)cn3c2Cc2ccsc2)c1 | - | 43 | . | - | . | .
CCOC(=O)N1CCN(c2ccc(C(=O)c3ccccc3)cc2F)CC1 | - | 56 | - | . | - | -
O=C(CSc1nnc(-c2cccnc2)o1)Nc1cccc(F)c1 | - | 61 | - | - | - | -
CC(C)(C)N(Cc1ccccc1)C(=O)CN1C(=O)c2ccccc2C1=O | - | 46.2 | - | - | - | -
COc1cccc(NC(=O)c2ccccc2F)c1 | - | - | - | ? | 87 | -
COc1cccc2cc(-c3ccnc(N)n3)oc12 | - | 45 | - | - | - | -
O=S(=O)(c1ccc(Cl)cc1)N1CCN(Cc2ccc(O)c3ncccc23)CC1 | - | . | - | 35.7 | - | -
COc1ccc(CN(C)C(C)C(=O)Nc2ccc(S(=O)(=O)N3CCCCC3)cc2)cc1F (stereo unspecified) | - | - | - | 34 | - | -
COc1ccccc1N1CCN(S(=O)(=O)c2ccc(-c3ccc(=O)[nH]n3)o2)CC1 | - | - | - | - | - | -
CC(C)NC(=O)N(C)C[C@H]1Oc2ccc(NS(=O)(=O)c3ccccc3)cc2CC(=O)N([C@@H](C)CO)C[C@H]1C | . | - | . | . | . | .
CNC[C@@H]1Oc2ccc(NS(=O)(=O)c3ccc(Cl)cc3)cc2C(=O)N([C@@H](C)CO)C[C@H]1C | . | - | . | . | . | .
Cc1ccc(-c2cnc3c(c2)C(=O)N([C@H](C)CO)C[C@@H](C)[C@H](CN(C)C)O3)cc1 | . | - | . | . | . | .
SMILES | Glyco luc inh | esBAF inh | Vif inh | Wnt bcat act | MITF act | PvdQ acylase
O=C(N/N=C/c1ccc2c(c1)OCO2)c1ccc2c(c1)OCO2 | - | - | - | - | - | -
CCOc1ccc(OCc2cccc(C(=O)N3CCCC3)c2)cc1 | - | - | 52.7 | . | - | -
COc1ccc(S(=O)(=O)N(C)C[C@@H]2OCCCC[C@H](C)Oc3ccc(NC(=O)Nc4ccc(C(F)(F)F)cc4)cc3C(=O)N([C@H](C)CO)C[C@@H]2C)cc1 | . | - | . | . | . | .
COc1ccc(CN(C)C[C@@H]2Oc3ccc(NC(=O)Nc4ccc(F)cc4)cc3CC(=O)N([C@@H](C)CO)C[C@@H]2C)cc1 | . | - | . | . | . | .
Cn1nnc2cc(C(=O)Nc3ccc4ccccc4c3)ccc21 | - | . | - | 56 | ? | -
CCCc1ccc2oc(C(=O)N3CCC(N4CCCC(O)C4)CC3)c(C)c2c1 (stereo unspecified) | - | - | - | - | - | -
COc1ccc(NC(=O)c2ccc3snnc3c2)cc1 | - | 56.4 | . | . | - | -
Cc1cc(C)nc(SCC(=O)N/N=C\C(Br)=C\c2ccccc2)n1 | - | . | - | - | - | -
O=C(CSc1nncs1)Nc1ccc2c(c1)OCCO2 | - | - | - | - | - | -
O=C(NC1CCCCC1)c1cc(-c2ccc(O)cc2)on1 | - | 42 | - | - | 93 | -
COc1cccc(/C=C/c2ccc3cccc(O)c3n2)c1OC | - | 68.8 | - | 53.7 | - | -
CCCNC(=O)[C@@H]1[C@@H](CO)[C@@H]2Cn3c(ccc(-c4cccc(F)c4)c3=O)[C@H]1N2CCC | . | - | . | . | . | .
O=C(CCN1CCOCC1)NNC(=S)NC(=O)c1ccccc1 | - | - | 69 | - | - | -
O=C(C[C@H]1CC[C@H](NC(=O)c2ccncc2)[C@H](CO)O1)NCC1CC1 | . | - | . | . | . | .
ClCc1nc2ccccc2c2ccccc12 | 63.0 | - | - | - | - | -
c1ccc(-c2cnc(C3CCCCC3)o2)cc1 | - | 53 | - | - | - | ?
O=C(Nc1ccc(CN2CCOCC2)cc1)c1ccc(Cl)cc1Cl | - | - | - | - | - | -
CN(CCC#N)C(=O)c1cc2c(s1)-c1ccccc1SC2 | - | 53 | - | - | 86 | -
Cc1ccc(S(=O)(=O)N[C@@H]2CC[C@@H](CCn3cc(C4CC4)nn3)O[C@H]2CO)cc1 | . | - | . | . | . | .
COCC(=O)Nc1ccc2c(c1)C(=O)N(C)[C@H]1CC[C@H](CC(=O)NCc3ccc(OC)cc3)O[C@@H]1CO2 | . | - | . | . | . | .
CC(C)NC(=O)N(C)C[C@@H]1Oc2c(NC(=O)Nc3ccc(C(F)(F)F)cc3)cccc2C(=O)N([C@H](C)CO)C[C@H]1C | . | - | . | . | . | .
N/C(=N\OC(=O)COc1ccc(Br)cc1Cl)c1cccnc1 | - | . | - | - | 111 | -
O=C(O)c1ccc(N/N=C/c2ccnc3ccccc23)cc1 | - | . | - | - | - | -
C[C@H]1CN([C@@H](C)CO)S(=O)(=O)c2ccc(C#Cc3ccccc3F)cc2O[C@@H]1CN(C)C | . | - | . | . | . | .
O=[N+]([O-])c1cccc(-c2ccc(SCc3ccccn3)nn2)c1 | - | 42 | - | - | - | -
SMILES | Glyco luc inh | esBAF inh | Vif inh | Wnt bcat act | MITF act | PvdQ acylase
CCc1nnc(NC(=O)c2ccc3ncsc3c2)s1 | - | - | . | 34 | - | -
C[C@@H]1CCCCO[C@H](CN(C)C(=O)c2ccncc2)[C@H](C)CN([C@H](C)CO)C(=O)c2cc(NC(=O)c3ccncc3)ccc2O1 | . | - | . | . | . | .
CC(C)NC(=O)Nc1ccc2c(c1)C(=O)N([C@H](C)CO)C[C@H](C)[C@H](CN(C)Cc1ccc(C(=O)O)cc1)O2 | . | - | . | . | . | .
CC(C)(C)c1ccc(C(=O)Nc2ccc([N+](=O)[O-])cn2)cc1 | - | . | - | . | 107.4 | -
O=c1cc(-c2ccccc2)oc2ccc3ccccc3c12 | - | - | - | - | . | .
N#Cc1ccsc1NC(=O)COC(=O)c1ccc(NC(N)=O)cc1 | - | 47.6 | - | - | 87.2 | -
O=C(Nc1ccc2c(c1)OCCO2)C1CCCN(S(=O)(=O)c2cccs2)C1 (stereo unspecified) | - | 48 | - | . | - | -
CCOC(=O)C1(Cc2cccc(F)c2)CCN(C(=O)C2CCOCC2)CC1 | - | - | - | - | - | -
Cc1ccc(/C(N)=N/OC(=O)Cc2cccs2)cc1 | - | 55 | - | . | 111 | -
CO[C@@H]1CN(C)C(=O)c2ccc(NC(=O)c3ccccc3F)cc2OC[C@@H](C)N(C(=O)c2ccccc2F)C[C@@H]1C | . | - | . | . | . | .
